The values below come from PubChem BioAssay (NCATS).

Experiment [1] addresses Mitogen-activated protein kinase 10 (Mus musculus) (UniProt Q61831). Nature of the experiment: JNK3 AlphaScreen Assay (AID 530; active = well fitted curve in either direction with a large enough effect, not every such curve was filed as active;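 note: kinase came from lysate of stimulated human HepG2 cells; signal reports phosphorylation of biotinylated GST-cJun 1-79 at Ser73 with 10 µM ATP; % is set by controls: 0 for no effect and ±100 for the full control effect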). The method, boiled down:
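Activity was read by AlphaScreen after JNK3-containing HepG2 lysate (cytokine pre-activated) phosphorylated biotinylated GST-cJun with 10 uM ATP at room temperature. Phospho-Ser73 cJun antibody with Protein-A acceptor beads provided detection.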
Background: In Alpha technology, singlet oxygen from a donor bead excites a nearby acceptor bead.

Experiment [2] can be described thus: Cell Viability - SH-SY5Y (AID 544).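 Note: cells exposed to compound for 40 hours; nearly all actives have a fitted effect of over 55% in size.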 The note with it: SH-SY5Y neuroblastoma cell viability; viability change, negative = cytotoxic: at 92.2 µM (top of the series). An outline of the steps:
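Cells were plated at 1500 per well and allowed 5 hr at 37 °C. Compounds were added across a concentration range and incubated 40 hr at 37 °C. CellTiter-Glo was added for 20 min at room temperature before luminescence reading.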

Experiment [3] can be described thus: Cellular Toxicity (caspase-3) HUV-EC-C (AID 656). An outline of the steps: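 Read-out: luminescence proportional to caspase 3/7 activity, measured 20 min after adding Caspase-Glo 3/7 reagent. Cells (HUV-EC-C) had received compound for 16 hr at 37°C. Increases relative to DMSO and 100 uM tamoxifen gave concentration-response AC50 values.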
The nature of experiment [4]: Cellular Toxicity (caspase-3) Hek293 (AID 664).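 Note: cells exposed to compound for 16 h at 37 °C before readout.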 The note with it: HEK293 caspase-3 activation, DMSO = 0%, 100 µM tamoxifen = 100%; at 92.2 µM (top of the series). The method, boiled down: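 qHTS, HEK293 (human embryonic kidney), 16 h cpd exposure in complete medium. Caspase-3/7 activation = luminescence increase; normalized to DMSO/100 uM tamoxifen; Hill-fit AC50.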

Experiment [5] can be described thus: Cell Viability - LYMP2-001 (AID 921).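 Note: 0% = DMSO only and full inhibition = tetraoctylammonium bromide control wells; nearly all actives have a fitted effect of over 70% in size.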 The method, boiled down:
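qHTS, 1536-well; lymphoblastoid cells, 24 hr compound, 37 C; ATP by CellTiter-Glo, 30 min RT; luminescence; Hill-fit AC50.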

Experiment [6] in a line: MultiTox-Fluor Cytotoxicity Assay - LYMP1-002 - Live Cells (AID 955).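 Note: cells exposed to compound for 16 hours; % is set by controls: 0 for no effect and ±100 for the full control effect.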 The method, boiled down: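 Cells were seeded at 2500 per well and incubated 5 hr. Compounds were then added for 16 hr at 37 C, followed by MultiTox-Fluor reagent for 60 min at room temperature and fluorescence reading of viable-cell protease signal.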
A short description of experiment [7]: Cell Viability - LYMP1-003 - Assay at 40 hr (AID 964). Note: % is set by controls: 0 for no effect and ±100 for the full control effect; nearly all actives have a fitted effect of over 60% in size. An outline of the steps:
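Luminescent ATP signal (CellTiter-Glo) served as the viability read-out after 40 hr compound treatment of human lymphoblastoid LYMP1-003 cells at 37 C. Decreases in ATP were fitted with the Hill equation to give AC50.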

The nature of experiment [8]: Cell Viability - LYMP2-013 (AID 970).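 Note: 0% = DMSO only and full inhibition = tetraoctylammonium bromide control; nearly all actives have a fitted effect of over 55% in size.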 The method, boiled down: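 Cytotoxicity is scored as a concentration-dependent drop in intracellular ATP in human lymphoblastoid cells after 24 hr compound exposure at 37 C. ATP is quantified by luciferase luminescence, and AC50 values come from Hill-equation modeling.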
Experiment [9] is described as follows: Cell Viability - LYMP2-019 (AID 973).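 Note: 0% = DMSO alone and full effect = 92 µM tetraoctylammonium bromide; nearly all actives have a fitted effect of over 55% in size.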 The method, boiled down: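 Cytotoxicity is scored as a concentration-dependent drop in cellular ATP after cells (2500/well) receive compound for 24 hr at 37 C. Tetraoctylammonium bromide serves as positive control.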
A short description of experiment [10]: Cell Viability - LYMP2-002 (AID 977).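 Note: compound exposure lasted 24 h at 37 °C; plate controls were DMSO only for no effect and 92 µM tetraoctylammonium bromide for full effect.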 An outline of the steps: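 Human lymphoblastoid cells, 2500/well, complete medium; 5 h 37 C settle; compound 24 h 37 C; CellTiter-Glo, 30 min RT; luminescence. Decrease in ATP = cytotoxicity; AC50 via Hill equation.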
The nature of experiment [11]: Cell Viability - LYMP2-008 (AID 980). Note: % is set by controls: 0 for no effect and ±100 for the full control effect; nearly all actives have a fitted effect of over 60% in size. The method, boiled down: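 Cells seeded at 2500/well and rested 5 hr at 37 C; compounds added over a concentration range and incubated 24 hr at 37 C; CellTiter-Glo added, 30 min at room temperature; luminescence read and AC50 fitted with Hill model.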
Experiment [12] can be described thus: Cell Viability - LYMP2-010 (AID 981).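 Note: cells exposed to compound for 24 hours at 37 °C; % is set by controls: 0 for no effect and ±100 for the full control effect; nearly all actives have a fitted effect of over 55% in size.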 The method, boiled down: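 Steps: seed 2500 LYMP2-010 cells per well; incubate 5 hr at 37 C; add compound; incubate 24 hr at 37 C; add CellTiter-Glo, wait 30 min at room temperature; read luminescence. Concentration-response fitted to Hill equation for AC50.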
Experiment [13] is described as follows: Cell Viability - LYMP2-016 (AID 984). An outline of the steps: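 Acute toxicity in a Coriell human lymphoblastoid line is scored as loss of intracellular ATP over 24 h of treatment in complete medium. CellTiter-Glo signal is fitted across concentrations with the Hill equation to give AC50.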
Experiment [14] is described as follows: Cell Viability - LYMP2-020 (AID 986). The method, boiled down: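 Seed 2500 cells per well and incubate 5 hr at 37 C. Add compounds at a concentration series and incubate 24 hr at 37 C. Add CellTiter-Glo, wait 30 min at RT, read luminescence, and fit a Hill curve for AC50.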
Experiment [15] is described as follows: Cell Viability - LYMP2-022 (AID 987). An outline of the steps: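 Cells were seeded at 2500 per well, rested 5 hr at 37 C, and treated with titrated compounds for 24 hr at 37 C. Cellular ATP was then quantified by luciferase luminescence, and AC50 values were derived from Hill-modelled concentration-response curves.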
Experiment [16] addresses Vitamin D3 receptor (Homo sapiens) (UniProt P11473). Nature of the experiment: qHTS assay for small molecule agonists of vitamin D receptor signaling (AID 588543; calls by dose curve;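 note: 0% = DMSO basal and 100% = reference agonist control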). An outline of the steps: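 qHTS in agonist mode: compound titrations stimulate a VDR-driven β-lactamase reporter in HEK293T cells over 16 h at 37 °C. Response normalized to 50 nM 1α,25-dihydroxyvitamin D3 = 100%, DMSO = 0%; Hill fitting gives EC50 and maximal response.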

A short description of experiment [17]: qHTS assay for small molecule agonists of retinoid X receptor alpha signaling (AID 588544). The note with it: HEK293T RXRa-UAS-bla, beta-lactamase reporter, 18 h; 530 nm emission. Background: qHTS replaces the single test concentration by a dilution series.
Experiment [18] deals with Thyroid hormone receptor beta (Homo sapiens) (UniProt P10828). In words: qHTS assay for small molecule antagonists of thyroid hormone receptor beta signaling (AID 588547; active = well fitted inhibition curve with a large enough effect in the signal ratio, with a control signal flat, not every such curve was filed as active; the % refers to the signal ratio;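 note: cells stimulated with 0.4 nM T3 agonist during compound exposure; % is set by controls: 0 for no effect and ±100 for the full control effect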). The conditions noted are these: TR-UAS-bla HEK293, beta-lactamase ratio, antagonist mode, 18 h. An outline of the steps:
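TR-UAS-bla GripTite HEK293 cells in 2% charcoal/dextran FBS medium; compounds 0.59 nM to 92 uM with T3 at 0.4nM final, 18 h at 37 C. Beta-lactamase read by CCF4 fluorescence (460/530 nm); Hill fits gave IC50 and efficacy.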

Experiment [19] is described as follows: qHTS assay for small molecule disruptors of the mitochondrial membrane potential - 1 hr assay (AID 651754; calls by dose curve; note: nearly all actives have a fitted effect of over 35% in size; note: potency is the fitted concentration of half-maximal effect). The method, boiled down: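 Loss of mitochondrial potential shifts the cationic dye from red mitochondrial aggregates to green cytoplasmic monomers. Cells (HepG2) are treated with compound for 1 hr before a 30 min dye incubation at 37C.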
Experiment [20] concerns the target Tumor necrosis factor (Homo sapiens) (UniProt P01375). In words: qHTS assay to identify small molecules that stimulate Tumor Necrosis Factor-alpha (TNF-alpha) secretion (AID 651757; active = well fitted curve in the direction sought with a large enough effect in the signal ratio; the % refers to the signal ratio; note: 0% is about no effect). An outline of the steps: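 Human monocytic THP-1 cells are plated, treated with compound and held at 37 C for 17 hrs. Labeled anti-TNF-alpha antibody mixture is then added; after 3 hr at room temperature, TR-FRET signal reports secreted TNF-alpha.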

The structures appear in SMILES notation. Several values for one entry are separate records, joined by “and”; a condition that tells them apart may be missing. Equal values may be shown once. Inconclusive results are not listed. Activity calls are given as the source filed them. Unless noted, calls come from the whole dose curve; as a rule, active = well fitted curve in the direction sought with a large enough effect; inconclusive = small, poorly fitted or top-dose-only effect, or another doubt; inactive = no such curve, though single readings can be large; an effect the other way counts as inactive or inconclusive.

Sequence of Vitamin D3 receptor (Homo sapiens) (P11473 whole entry, looked up): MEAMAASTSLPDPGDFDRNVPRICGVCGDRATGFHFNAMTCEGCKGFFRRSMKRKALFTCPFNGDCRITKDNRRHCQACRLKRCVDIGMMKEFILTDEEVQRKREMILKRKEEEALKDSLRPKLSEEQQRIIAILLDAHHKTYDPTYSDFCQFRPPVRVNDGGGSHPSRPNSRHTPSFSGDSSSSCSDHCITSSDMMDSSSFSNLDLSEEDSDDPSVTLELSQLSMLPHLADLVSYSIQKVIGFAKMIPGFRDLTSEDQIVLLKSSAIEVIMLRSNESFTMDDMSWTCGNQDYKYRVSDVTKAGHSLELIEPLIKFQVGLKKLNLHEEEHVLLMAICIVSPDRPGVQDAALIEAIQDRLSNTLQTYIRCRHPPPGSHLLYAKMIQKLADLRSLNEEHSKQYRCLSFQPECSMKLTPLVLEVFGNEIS
Sequence of Tumor necrosis factor (Homo sapiens) (P01375 whole entry, looked up): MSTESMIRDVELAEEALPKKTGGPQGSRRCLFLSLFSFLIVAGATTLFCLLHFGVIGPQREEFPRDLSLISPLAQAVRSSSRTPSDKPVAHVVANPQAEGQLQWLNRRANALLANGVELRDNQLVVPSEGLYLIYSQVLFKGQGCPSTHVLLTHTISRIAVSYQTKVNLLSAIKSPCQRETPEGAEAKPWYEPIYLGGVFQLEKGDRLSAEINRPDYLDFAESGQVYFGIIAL
Sequence of Thyroid hormone receptor beta (Homo sapiens) (P10828 whole entry, looked up): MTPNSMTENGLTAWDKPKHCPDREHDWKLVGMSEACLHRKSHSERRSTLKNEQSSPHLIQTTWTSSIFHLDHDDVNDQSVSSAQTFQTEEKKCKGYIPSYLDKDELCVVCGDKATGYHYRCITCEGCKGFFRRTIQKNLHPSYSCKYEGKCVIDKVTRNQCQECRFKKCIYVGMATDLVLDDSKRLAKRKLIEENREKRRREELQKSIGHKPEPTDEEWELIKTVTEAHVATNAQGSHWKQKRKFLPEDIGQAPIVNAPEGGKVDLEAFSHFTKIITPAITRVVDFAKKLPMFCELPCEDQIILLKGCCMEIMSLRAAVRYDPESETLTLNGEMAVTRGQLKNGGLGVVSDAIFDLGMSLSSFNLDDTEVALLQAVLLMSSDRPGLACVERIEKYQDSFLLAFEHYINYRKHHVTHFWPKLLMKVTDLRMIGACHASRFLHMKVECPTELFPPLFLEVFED

In the case of `CCC(Cl)[N+](=O)[O-]` (centres undefined), the Potency entry in [1], in [2], in [5], in experiment [7], in experiment [8] and in [9] was “inactive” each time. Moreover, the Potency entry in [10], in experiment [11], in experiment [12], in [13], in [14] and in experiment [15] was “inactive” throughout. Also, the Potency entry in experiment [19] is “inactive”. Further, the call in [3], in [6], in experiment [16] and in experiment [20] was inactive. For the same compound, the caspase-3 activation in experiment [4] is -0.0531% (inactive). Besides, the max response in experiment [17] was -8.6%. Also, the activity change % (negative = inhibition) in experiment [18] was -30.2% (inactive).
`C=CC(=O)OCCN(C)C`: the Potency entry in experiment [1], in [2], in experiment [5], in experiment [7], in experiment [8] and in experiment [9] was “inactive” in each case. For the same compound, the Potency entry in experiment [10], in [11], in [12], in experiment [13], in [14] and in experiment [15] was “inactive” throughout. For the same compound, in [19], the Potency entry was “inactive”. For the same compound, the call in [3], in experiment [6], in experiment [16] and in [20] was inactive. Besides, the caspase-3 activation in experiment [4] was -0.126% (inactive). Besides, the max response in experiment [17] was -14.1%. Moreover, the activity change % (negative = inhibition) in experiment [18] was -23.4% (inactive).
Regarding `Oc1cc(Cl)c(Cl)c(Cl)c1`, the Potency result in experiment [1], in experiment [5] and in experiment [7] was “inactive” in each case. In addition, the compound was classed as inactive in experiment [3], in experiment [6], in experiment [16] and in [20]. Also, the caspase-3 activation in experiment [4] is 11.5% (inactive). Further, in experiment [19], the Potency was 33.5 µM (active).
`C=CC#N`: the Potency result in experiment [1], in experiment [2], in experiment [5], in experiment [7], in experiment [8] and in experiment [9] was “inactive” each time. The Potency result in [10], in experiment [11], in experiment [12], in [13], in experiment [14] and in experiment [15] was “inactive” throughout. The Potency result in experiment [19] is “inactive”. In addition, the call in [3], in experiment [6], in experiment [16] and in [20] was inactive. For the same compound, in experiment [17], the max response amounted to 6.79%. Further, the activity change % (negative = inhibition) in experiment [18] was -5.45% (inactive).
As for `Cc1cccc(N)c1C`, the Potency result in [1], in experiment [2], in experiment [5], in experiment [8], in experiment [9] and in experiment [10] was “inactive” in each case. Besides, the Potency result in experiment [11], in experiment [12], in experiment [13], in [14], in experiment [15] and in experiment [19] was “inactive” in each case. The result in experiment [3], in experiment [6], in experiment [16] and in experiment [20] was inactive. Further, the caspase-3 activation in [4] is 1.27% (inactive). Further, the max response in experiment [17] is -3.13%. In addition, the activity change % (negative = inhibition) in experiment [18] was 2.82% (inactive).
Turning to `O=Cc1ccc2c(c1)OCO2`, the Potency result in experiment [1], in experiment [2], in experiment [5], in [7], in experiment [8] and in [9] was “inactive” each time. Moreover, the Potency entry in experiment [10], in [11], in experiment [12], in experiment [13], in [14] and in experiment [15] was “inactive” throughout. Moreover, the Potency result in experiment [19] is “inactive”. For the same compound, the compound was classed as inactive in experiment [3], in experiment [6], in experiment [16] and in experiment [20]. Moreover, the caspase-3 activation in experiment [4] was 0.153% (inactive). The max response in experiment [17] turned out to be 19.3%. The activity change % (negative = inhibition) in experiment [18] was 5.85% (inactive).
As for `ClCc1ccccn1`, the Potency entry in experiment [2], in experiment [5], in [7], in experiment [8], in experiment [9] and in experiment [10] was “inactive” each time. For the same compound, the Potency entry in experiment [11], in experiment [12], in [13], in experiment [14], in experiment [15] and in [19] was “inactive” each time. For the same compound, the call in experiment [3], in experiment [6], in experiment [16] and in experiment [20] was inactive. The caspase-3 activation in [4] was 0.273% (inactive). In experiment [17], the max response was -5.13% and -0.246%. In addition, the activity change % (negative = inhibition) in [18] was -1.68% (inactive).
Turning to `COc1ccccc1N`, the Potency entry in [1], in experiment [2], in [5], in [7], in [8] and in experiment [9] was “inactive” in each case. The Potency entry in experiment [10], in [11], in experiment [12], in experiment [13], in experiment [14] and in experiment [15] was “inactive” throughout. The Potency result in experiment [19] was “inactive”. In addition, the caspase-3 activation in experiment [4] was 1.4% (inactive). The outcome in experiment [6] and in [20] was inactive. For the same compound, the max response in experiment [17] was -8.71%.
For `C[C@@H]1O[C@@H](O[C@H]2C[C@@H](O)[C@@]3(CO)[C@H]4[C@H](O)C[C@]5(C)[C@@H](C6=CC(=O)OC6)CC[C@]5(O)[C@H]4CC[C@@]3(O)C2)[C@@H](O)[C@H](O)[C@H]1O`, the activity change, negative = inhibition in experiment [1] is -1.14% [at 11.4 µM] (inactive).
